Test results published in PubChem BioAssay AID1671202 (University of Kansas High Throughput Screening Laboratory, 2021).
The campaign covered roughly 190,000 compounds. About 6,900 (3.6%) were called active. Cut-off read from the data, not from the text of the source: active = inhibition above about 50%; inactive = the rest. Only a selection was taken, and actives are over-represented in it overall.

Biological target: Huntingtin (Homo sapiens) (UniProt P42858)
Experiment: mutant huntingtin-calmodulin interaction inhibitors – biochemical, AlphaScreen, primary screen (AID 1671202);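 note: 0% = both proteins with DMSO and 100% = one protein alone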
Conditions: AlphaScreen His-mHTT/GST-CaM binding, luminescence; at 15 µM, stronger effect = higher value

Huntingtin (Homo sapiens), sequence (P42858 whole entry, looked up, stated change not applied): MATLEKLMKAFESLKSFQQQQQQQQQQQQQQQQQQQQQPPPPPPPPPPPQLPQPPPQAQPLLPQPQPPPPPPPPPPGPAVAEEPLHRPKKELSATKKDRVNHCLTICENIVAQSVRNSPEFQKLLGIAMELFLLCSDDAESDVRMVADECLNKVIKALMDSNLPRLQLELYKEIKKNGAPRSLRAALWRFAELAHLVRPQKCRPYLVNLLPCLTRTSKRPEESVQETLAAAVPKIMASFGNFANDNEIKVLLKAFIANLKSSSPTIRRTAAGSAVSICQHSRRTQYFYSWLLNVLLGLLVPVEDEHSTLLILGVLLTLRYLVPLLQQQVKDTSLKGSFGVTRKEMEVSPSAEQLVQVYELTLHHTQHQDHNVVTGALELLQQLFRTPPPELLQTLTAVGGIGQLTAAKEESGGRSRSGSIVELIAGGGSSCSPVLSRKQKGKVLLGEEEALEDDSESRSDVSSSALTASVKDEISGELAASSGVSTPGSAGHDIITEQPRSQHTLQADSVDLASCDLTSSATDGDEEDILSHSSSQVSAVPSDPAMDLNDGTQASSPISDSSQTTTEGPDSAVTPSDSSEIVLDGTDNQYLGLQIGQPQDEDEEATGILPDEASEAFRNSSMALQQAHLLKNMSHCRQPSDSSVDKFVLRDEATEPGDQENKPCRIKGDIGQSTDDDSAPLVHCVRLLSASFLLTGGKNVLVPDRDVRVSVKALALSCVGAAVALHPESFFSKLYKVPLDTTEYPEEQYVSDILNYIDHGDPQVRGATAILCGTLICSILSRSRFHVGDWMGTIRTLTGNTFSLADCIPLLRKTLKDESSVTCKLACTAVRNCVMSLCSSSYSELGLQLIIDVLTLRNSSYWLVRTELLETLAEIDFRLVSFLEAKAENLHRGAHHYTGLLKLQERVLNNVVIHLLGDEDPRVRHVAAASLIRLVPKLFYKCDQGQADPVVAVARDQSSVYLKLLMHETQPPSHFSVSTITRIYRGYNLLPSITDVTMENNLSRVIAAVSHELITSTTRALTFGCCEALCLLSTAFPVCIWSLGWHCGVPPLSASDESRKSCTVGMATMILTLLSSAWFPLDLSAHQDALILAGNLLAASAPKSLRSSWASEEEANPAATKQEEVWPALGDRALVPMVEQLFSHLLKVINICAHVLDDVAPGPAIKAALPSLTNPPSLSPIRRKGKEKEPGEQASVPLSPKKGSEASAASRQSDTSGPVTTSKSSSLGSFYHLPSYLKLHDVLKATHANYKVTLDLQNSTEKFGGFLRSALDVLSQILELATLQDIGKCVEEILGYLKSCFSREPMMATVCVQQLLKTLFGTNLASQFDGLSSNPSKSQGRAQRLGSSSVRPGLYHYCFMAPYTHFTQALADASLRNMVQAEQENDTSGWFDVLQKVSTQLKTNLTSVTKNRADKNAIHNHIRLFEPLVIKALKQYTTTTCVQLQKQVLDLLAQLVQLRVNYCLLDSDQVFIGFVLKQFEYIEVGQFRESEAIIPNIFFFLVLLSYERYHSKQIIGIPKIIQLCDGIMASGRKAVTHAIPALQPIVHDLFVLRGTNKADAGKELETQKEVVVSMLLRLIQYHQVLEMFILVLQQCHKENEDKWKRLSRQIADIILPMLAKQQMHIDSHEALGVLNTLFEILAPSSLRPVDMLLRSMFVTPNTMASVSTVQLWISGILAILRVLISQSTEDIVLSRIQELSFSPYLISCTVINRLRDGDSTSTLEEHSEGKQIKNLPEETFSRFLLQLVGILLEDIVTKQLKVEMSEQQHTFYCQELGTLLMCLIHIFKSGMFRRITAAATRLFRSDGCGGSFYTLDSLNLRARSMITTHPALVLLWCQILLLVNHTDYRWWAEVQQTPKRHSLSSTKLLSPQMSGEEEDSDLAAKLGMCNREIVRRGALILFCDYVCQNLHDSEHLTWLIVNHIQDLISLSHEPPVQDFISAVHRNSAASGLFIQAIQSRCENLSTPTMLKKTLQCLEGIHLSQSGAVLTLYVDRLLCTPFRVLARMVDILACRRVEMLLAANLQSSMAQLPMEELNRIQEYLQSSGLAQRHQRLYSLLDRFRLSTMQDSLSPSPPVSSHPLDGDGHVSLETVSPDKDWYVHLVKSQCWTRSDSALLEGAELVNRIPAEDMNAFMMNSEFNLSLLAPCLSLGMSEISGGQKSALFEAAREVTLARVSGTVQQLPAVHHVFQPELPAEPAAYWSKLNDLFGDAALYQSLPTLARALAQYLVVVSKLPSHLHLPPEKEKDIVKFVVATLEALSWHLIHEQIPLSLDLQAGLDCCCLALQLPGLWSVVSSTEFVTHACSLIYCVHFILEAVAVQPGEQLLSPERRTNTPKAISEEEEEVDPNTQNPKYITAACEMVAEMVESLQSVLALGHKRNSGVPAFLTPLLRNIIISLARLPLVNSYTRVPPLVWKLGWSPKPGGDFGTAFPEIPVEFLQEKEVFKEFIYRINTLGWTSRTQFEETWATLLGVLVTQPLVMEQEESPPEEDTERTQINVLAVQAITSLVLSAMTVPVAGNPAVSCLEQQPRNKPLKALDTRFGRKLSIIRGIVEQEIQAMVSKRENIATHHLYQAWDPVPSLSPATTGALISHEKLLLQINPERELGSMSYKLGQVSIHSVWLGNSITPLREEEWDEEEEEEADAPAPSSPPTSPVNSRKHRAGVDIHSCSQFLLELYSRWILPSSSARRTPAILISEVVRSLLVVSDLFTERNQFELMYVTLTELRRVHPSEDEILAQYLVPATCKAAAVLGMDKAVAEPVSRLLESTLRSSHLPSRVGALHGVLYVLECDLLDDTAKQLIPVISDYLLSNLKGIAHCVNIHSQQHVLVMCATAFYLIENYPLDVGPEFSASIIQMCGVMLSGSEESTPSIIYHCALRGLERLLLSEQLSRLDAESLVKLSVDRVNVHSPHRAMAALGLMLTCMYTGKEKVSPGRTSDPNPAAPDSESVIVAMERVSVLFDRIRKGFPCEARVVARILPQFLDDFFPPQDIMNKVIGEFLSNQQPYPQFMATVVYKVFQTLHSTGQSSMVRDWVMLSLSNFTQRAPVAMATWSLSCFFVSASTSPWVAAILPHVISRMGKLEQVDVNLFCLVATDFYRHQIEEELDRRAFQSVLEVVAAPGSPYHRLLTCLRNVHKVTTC

Q: How did the inhibition turn out when `CCOc1ccc(-c2nn(C)c(C)c2Oc2ccccc2)c(O)c1` was run?
A: -3.5% (inactive)

Q: `CC1CCC2(CC1)NC(=O)N(CC(=O)NCc1ccco1)C2=O` (stereo not drawn) was tested. Which inhibition did it give?
A: 1.16% (inactive)

Q: With `O=C(c1cccs1)N1CC(c2nc(-c3ncccn3)no2)C1` as the compound, how does the inhibition read?
A: -5.2% (inactive)

Q: Which inhibition does the source give for `COCCN=C1Nc2ccccc2NC12CCCN(C(=O)Nc1cccc(OC)c1)C2` (stereo not drawn) here?
A: 99.8% (active)

Q: Which inhibition does the source give for `CN(C)c1ccc(Br)c([N+](=O)[O-])c1` here?
A: 14.9% (inactive)

Q: `COc1ccc(Cl)cc1C(=O)N1CCn2c(C)nnc2C1` was tested. Which inhibition did it give?
A: -9.2% (inactive)

Q: How did the inhibition turn out when `COc1ccccc1C=C1Oc2cc(C)cc(O)c2C1=O` was run?
A: -4.4% (inactive)

Q: `C=CCNC(=O)c1cc(=O)[nH]c2c(Cl)cccc12` was tested. Which inhibition did it give?
A: 2.2% (inactive)

Q: With `N#CC1=C(N)Oc2n[nH]c(-c3ccccc3)c2C1c1ccc(F)c(Br)c1` (stereo not drawn) as the compound, how does the inhibition read?
A: 20% (inactive)

Q: How did the inhibition turn out when `COc1ccc(OC)c(NC(=O)c2c(NCc3ccc(C)o3)sc3c2CCC3)c1` was run?
A: 7.9% (inactive)

Q: `CCCCN1C[C@H](c2ccc(Br)cc2)[C@@H](CC(=O)Nc2ccc(Br)cc2)C1=O` was tested. Which inhibition did it give?
A: 96.5% (active)

Q: How did the inhibition turn out when `CCCNC(=O)c1cn(-c2ccc(C)cc2)nn1` was run?
A: -7.1% (inactive)

Q: How did the inhibition turn out when `COc1ccc(CC(=O)Nc2ccc(S(=O)(=O)Nc3c(C)cc(C)cc3C)cc2)cc1` was run?
A: 13% (inactive)

Q: With `COc1ccc(Cl)cc1C(=O)N1CCN(c2cccc(Cl)c2)CC1` as the compound, how does the inhibition read?
A: -0.4% (inactive)

Q: Which inhibition does the source give for `O=C(c1ccc(F)c(F)c1)N1CCN(c2nnc3ccccn23)CC1` here?
A: -6.3% (inactive)

Q: Which inhibition does the source give for `CCCn1c(=O)c2sc(N3CCCC3)nc2n(CC(=O)Nc2cc(F)cc(F)c2)c1=O` here?
A: -10.6% (inactive)

Q: With `COCCNC(=O)c1cn2cc(C)ccc2n1` as the compound, how does the inhibition read?
A: -7.5% (inactive)

Q: How did the inhibition turn out when `CCOC(=O)CCC(=O)N1CCN(C2=NN=C(c3ccccc3)CS2)CC1` was run?
A: 32.5% (inactive)

Q: Which inhibition does the source give for `COc1ccc(OC)c(Nc2ncc3c(n2)CCN(Cc2ccccc2)C3)c1` here?
A: 10.5% (inactive)

Q: With `CCC(=O)N1CCN(c2nc3c(s2)CC(C(=O)Nc2cc(C)ccc2C)CC3)CC1` (stereo not drawn) as the compound, how does the inhibition read?
A: 18.3% (inactive)

Q: `COc1ccccc1N1CCN(Cc2cc(OC)c3c(c2)OCO3)CC1` was tested. Which inhibition did it give?
A: 4.1% (inactive)

Q: For `Cn1nc(COc2ccc(F)cc2)c2c1CCN(C(=O)Nc1ccc(F)cc1F)C2`, which inhibition is on record?
A: -2.73% (inactive)

Q: Which inhibition does the source give for `O=C(Cc1ccc(F)cc1)N1CCc2[nH]cnc2C1c1ccccn1` (stereo not drawn) here?
A: 81.1% (active)

Q: Which inhibition does the source give for `Cc1ccc2cc3cc(C(=O)N(C)c4ccc(Br)cc4)oc3nc2c1` here?
A: -8% (inactive)

Q: Which inhibition does the source give for `CCc1ccc(OCC(O)CN2CCN(c3ccccc3F)CC2)cc1` (stereo not drawn) here?
A: -21.8% (inactive)

Q: With `CN1CCN(c2cc(C(=O)O)c3cc(F)ccc3n2)CC1` as the compound, how does the inhibition read?
A: 3.5% (inactive)

Q: With `COc1cc(C(=O)N2CCC(CC(=O)NCc3ccccn3)CC2)cc(OC)c1OC` as the compound, how does the inhibition read?
A: 19.9% (inactive)

Q: Which inhibition does the source give for `C=CCOC(=O)C1=C(C)NC2=C(C(=O)CC(C)(C)C2)C1c1ccc(OCC)c(OC)c1` (stereo not drawn) here?
A: -6.9% (inactive)

Q: For `CN1CCc2c(n(-c3ccccc3)c3ccccc23)C1=O`, which inhibition is on record?
A: 56.8% (active)

Q: For `C=C(C)c1nc2ccc(Br)cc2c(=O)o1`, which inhibition is on record?
A: -3% (inactive)

Q: With `CCC(C)NC(=O)c1ccc2c(c1)nc1n2CCCC1` (stereo not drawn) as the compound, how does the inhibition read?
A: -4.18% (inactive)

Q: How did the inhibition turn out when `N#Cc1ccc(C(=O)N2CCCC(c3ccnc(Nc4ccccc4)n3)C2)cc1` (stereo not drawn) was run?
A: -5.02% (inactive)

Q: Which inhibition does the source give for `Cc1ccccc1-c1noc(C2CCCN2C(=O)NCc2ccc(F)cc2)n1` (stereo not drawn) here?
A: 68.5% (active)

Q: `Cc1ccc(N=Cc2ccc(Cl)cc2Cl)c(O)c1` was tested. Which inhibition did it give?
A: 12% (inactive)

Q: With `COc1ccc(C2=NC(c3ccncc3)=Nc3ccc(Br)cc3N2)cc1` as the compound, how does the inhibition read?
A: 50.3% (active)

Q: `CCOC(=O)N1CCN(Cc2nc(-c3ccc(N4CCCCCC4)nc3)no2)CC1` was tested. Which inhibition did it give?
A: 78.7% (active)

Q: With `CC(C)Cn1c(C2CCN(C(=O)c3n[nH]c4c3CCCC4)C2)nc2ccncc21` (stereo not drawn) as the compound, how does the inhibition read?
A: 5.16% (inactive)

Q: Which inhibition does the source give for `O=C(C1CCCC1)N1CCN(Cc2noc(-c3cccc4ccccc34)n2)CC1` here?
A: 19.3% (inactive)
